Data as given in PubChem BioAssay AID651803 (National Center for Advancing Translational Sciences (NCATS), 2012).
Among all 1,200 compounds or so, fewer than 10 were called active. The call rests on the fitted dose curve; in most records, active means well fitted curve in the direction sought with a large enough effect; inconclusive means small, poorly fitted or top-dose-only effect, or another doubt; inactive means no such curve, though single readings can be large or run the other way. Only a sample is shown.

What follows are compounds tested against Transcriptional regulator ERG (Homo sapiens) (UniProt P11308) (assay: qHTS for Small Molecule Inhibitors of the ERG Ets/DNA interaction: TR assay against cherry picks). Conditions: ERG Ets domain-DNA fluorescence polarization, Texas red probe; series mostly up to 154 µM; activity change, negative = inhibition: at the top concentration.
From the text: The Ets family of proteins is a family of ~30 conserved transcription factors defined by the presence of an ~85 amino acid domain referred to as the Ets domain, which mediates sequence-specific DNA binding to a core DNA element GGAA/T.The Ets family member ERG has been linked to several neoplasms. […] More extensive studies of the effects of over-expression of ERG in prostate cells have recently been carried out and have shown that over-expression of ERG results in increased invasion. […] We will carry out a high throughout screen to identify inhibitors of the interaction between ERG and DNA using a fluorescence polarization (FP) assay with a His-tagged ERG Ets domain and fluorescently-labeled DNA probes to develop small molecule inhibitors of this interaction as probes to test this hypothesis and lay the groundwork for the development of targeted therapies against ERG. This is the confirmation against the cherry picks in theprimary screening assay. NIH Molecular Libraries Probe Production Network [MLPCN] NIH Chemical Genomics Center [NCGC] Grant: NS066464 PI Name: John Bushweller, University of Virgina
1.5 ul of protein solution (1 uM ERG domain in 300mM KCl, 50mM Tris-HCl, 1mM EDTA, 1mM DTT, pH 7.5); 20 nl Control plate and compound library plate; 1.5 ul mixture of 5 nM Fluorescein-DNA and 100nM Texas-615-DNA solution in same buffer as above solution; measure fluorescence polarization sequentially for fluorescein (Excitation = 480 nm, Emission = 535s, 535p nm) and Texas red (Excitation = 555 nm, Emission = 632s, 632p nm).
Further: % of control where 0% means no effect.

Transcriptional regulator ERG (Homo sapiens), sequence (P11308 whole entry, looked up, the tested form may be a part): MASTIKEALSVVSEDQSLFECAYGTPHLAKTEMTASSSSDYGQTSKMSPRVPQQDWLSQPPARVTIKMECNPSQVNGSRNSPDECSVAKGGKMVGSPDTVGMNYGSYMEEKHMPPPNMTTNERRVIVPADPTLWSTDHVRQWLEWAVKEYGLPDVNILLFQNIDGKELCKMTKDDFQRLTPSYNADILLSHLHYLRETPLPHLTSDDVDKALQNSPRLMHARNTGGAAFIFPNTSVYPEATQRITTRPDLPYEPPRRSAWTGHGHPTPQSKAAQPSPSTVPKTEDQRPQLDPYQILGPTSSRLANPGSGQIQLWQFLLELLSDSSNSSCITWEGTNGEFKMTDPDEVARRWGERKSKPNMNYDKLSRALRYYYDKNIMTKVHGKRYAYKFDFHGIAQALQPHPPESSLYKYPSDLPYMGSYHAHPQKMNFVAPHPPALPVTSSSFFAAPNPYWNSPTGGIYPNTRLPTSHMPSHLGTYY

Activity change, negative = inhibition, inactive:
COc1ccc(CN2CCC(C(=O)N3CCCC(C)C3)CC2)cc1OC (configuration not stated) 8.66%
Cc1ccc(NS(=O)(=O)c2cc(Br)cnc2N)c(Cl)c1 -14.9%
CCOc1cc(S(=O)(=O)n2ccc(C)n2)ccc1Br 10.8%
COc1ccc(NC(=O)C2CC(=O)n3c(nc4ccccc43)N2)cc1 (configuration not stated) 10.4%
COc1ccc(OC)c(NC(=O)c2cccc(NC(=O)c3ccccc3)c2)c1 4.7%
COc1ccc(CNCCC2(C(C)C)CCOC(C)(C)C2)cc1 (configuration not stated) 5.23%
O=C(NCCCN1CCOCC1)c1ccc(CSc2ccc(Cl)cc2)cc1 -2.11%
O=C(CN1C(=O)CS/C1=C\c1nc(-c2ccc(Cl)cc2)cs1)Nc1cccnc1Cl 4.61%
NCCNc1ccc2nnnn2n1 6.05%
CCN(CC)S(=O)(=O)c1cccc(-c2nc3n(n2)Cc2ccccc2-3)c1 17%
O=C(COc1ccc(-c2ccccc2)cc1)N1CCN(C(=O)c2cccs2)CC1 -5.14%
Cc1cc(/C=C(\C#N)C(=O)Nc2ccccc2)c(C)n1-c1ccc(C(=O)O)cc1 -0.126%
Cc1ccc(C=Nc2cccnc2N)cc1 44%
CC(C)C1NC(=S)N(Cc2ccccc2)C1=O (configuration not stated) -0.239%
Cc1nc2ccccc2c(=O)n1NC(=O)c1cccnc1Cl -1.27%
COc1ccc(CCn2c(C)cc(C(=O)COC(=O)c3cnc(C)cn3)c2C)cc1 -8.89%
CCC(CC)COC(=O)C(C#N)c1nc2ccccc2nc1N1CCN(CC)CC1 (configuration not stated) -11.9%
CCc1ccccc1N(CC(=O)NCc1ccco1)C(=O)CCC(=O)Nc1ccccn1 -0.223%
COc1ccc(NC(=O)CSCC(=O)N(C)Cc2cccc(OC)c2OC)cc1 1.32%
CN(C)c1ccc2c3c(ccc(N(C)C)c13)C(=O)OC2 3.2%
COc1ccc(NC(=S)NCc2ccc3c(c2)cc(C)n3C)cc1 -0.43%
Cc1cc2cc(CNC(=O)c3ccc(S(=O)(=O)N4CCCCC4)cc3)ccc2n1C 20.1%
COc1cc(OC)c(N(C)S(=O)(=O)c2cccc(C(=O)NC(C)C3CC4CCC3C4)c2)cc1Cl (configuration not stated) -3.28%
Nc1nc(Cl)c2ncn(C3OC(CO)C(O)C3O)c2n1 (configuration not stated) 0%
CC(C)(C)c1ccc(OCC(=O)Nc2cccc(S(=O)(=O)NC3=NCCCCC3)c2)cc1 4.64%
CCc1nc2ccccc2c(C(=O)NCc2ccccc2)c1C -5.65%
COC(=O)c1cc(NC(=O)c2c(Cl)cnn2C)cc(C(=O)OC)c1 -8.91%
O=C(CC(c1ccccc1)c1cc(Cl)ccc1O)NCCCN1CCOCC1 (configuration not stated) 4.28%
Cc1cccc(N2C(=O)CC(Cn3nc(C)cc3C)C2=O)c1 (configuration not stated) 3.34%
CC1=CC(=O)C(C(C)C)=C/C1=C(\c1cc(C(C)C)c(OP(=O)(O)O)cc1C)c1ccccc1C(=O)O -2.93%
Nc1c(C(=O)O)cnn1-c1ccccc1 -3.42%
OC(Cn1cnnc1)c1ccccc1 (configuration not stated) 3.72%
COc1ccccc1NS(=O)(=O)c1cc(C(=O)N2CCCC2)ccc1C 6.04%
COc1ccc(-c2nc3n(n2)C(c2ccccc2OC)C(C(=O)Nc2cccnc2)=C(C)N3)cc1 (configuration not stated) -20.2%
COc1ccc2c(CCNC(=O)/C=C/c3ccc(OC)c(OC)c3)c[nH]c2c1 1.82%
O=C(/C=C/c1ccc([N+](=O)[O-])cc1)NCc1ccco1 2.4%
CC1(C)C2CCC1(CS(=O)(=O)N1CCC(C(N)=O)CC1)C(=O)C2 (configuration not stated) 18.6%
CC(C)CNC(=O)CCc1nc(-c2ccccc2)no1 -4.45%
COc1ccc(N/C=C(\C(C)=O)c2ccc(OC)c(OC)c2)cc1OC 1.84%
O=C(CNC(=S)N(CCCN1CCOCC1)Cc1cccs1)NC1CCCCC1 2%
O=C(COc1ccc(F)cc1)Nc1nnc(-c2ccncc2)s1 -8.56%
COc1ccc(CCCC(=O)Nc2cc(C)ccc2OC)cc1 1.5%
CCOC(=O)C1CCCN(C(=O)c2nn(-c3ccc(C)cc3)c(=O)n(C)c2=O)C1 (configuration not stated) -21.4%
O=[N+]([O-])c1ccc(S(=O)(=O)N/N=C/c2ccsc2)cc1 -10.2%
O=C(Nc1ccc(N2CCOCC2)cc1)c1ccc2nc(-c3ccco3)c(-c3ccco3)nc2c1 -17%
CCn1c(=O)cc(OCC(=O)Nc2ccccc2C#N)c2ccccc21 -0.687%
CCOC(=O)C(=O)c1c(-c2ccccc2)nc2ccccn12 -0.0707%
O=C(NCC(=O)N(c1ccccc1)C(C(=O)NC1CCCCC1)c1cccnc1)c1ccco1 (configuration not stated) 1.05%
C[C@H](CO)N1C[C@H](C)[C@@H](CN(C)CC2CC2)Oc2c(NC(=O)C3CC3)cccc2C1=O 1.57%
CCOc1ccccc1C1CC(c2ccc(Br)cc2)Nc2nc(N)nn21 (configuration not stated) -19.2%
COc1ccc(/C=C/C(=O)Nc2c(C(=O)O)[nH]c3ccccc23)cc1OC -17.3%
COc1ccc(-c2noc(Cn3c(=O)c4ccccc4n(CC(=O)Nc4cccc(C(F)(F)F)c4)c3=O)n2)cc1 12.9%
COCCNC(=O)CSc1nc2ccccc2c(=O)n1-c1cccc(OC)c1 -10.6%
CCCCSc1cc(=O)n(-c2ccccc2)nc1C(=O)OCC -3.95%
COc1c2c(c(CCC(=O)O)c3c1C=CC(C)(C)O3)OC(C)(C)C=C2 0.0019%
CC1Cc2ccccc2N1CC(=O)Nc1ccc2c(c1)OCO2 (configuration not stated) -2.39%
CCC(C)NCCCOc1ccc(C)cc1OC (configuration not stated) -4.22%
CCc1ccc(S(=O)(=O)NC2CC(C)(C)NC(C)(C)C2)cc1 -5.64%
Cc1cc2nc(-c3ccc[nH]c3=O)n(Cc3ccccc3F)c2cc1C -0.252%
COc1ccc(OCCN2CCN(C(=O)c3ccc(OC(F)F)c(OC)c3)CC2)cc1 0.86%
COc1ccc(C(=O)N(C)Cc2ccc(C)o2)cc1OC1CCN(C(C)C)CC1 1.33%
COC(=O)C(CSCc1ccccc1)NC(=O)CSc1nc(N)cc(=O)[nH]1 (configuration not stated) 0.742%
COc1ccc2cc(CO)c(Cl)nc2c1 4.04%
Cc1cccc(-c2cnn(-c3cccc([N+](=O)[O-])c3)c2N)c1 -15.3%
CC(=O)Nc1ccc(SCC(=O)N(C)C2CCS(=O)(=O)C2)cc1 (configuration not stated) -0.814%
CC(C)=CCOc1ccc2ccc(=O)oc2c1 -0.682%
CCOC(=O)COc1ccc(/C=C2/C(=O)NN(c3ccc(F)cc3)C2=O)cc1OC 4.26%
Cc1ccc(-c2nnn(CC(=O)N(c3ccccc3)C(C(=O)NCC3CCCO3)c3ccc(F)cc3)n2)o1 (configuration not stated) -5.14%
Cc1ccc(CNC(=O)COc2ccc(S(=O)(=O)N3CCCC3)cc2)cc1 0.765%
O=C(OCCOCCN=C1NS(=O)(=O)c2ccccc21)c1ccccc1Br 4.92%
CC(=O)Nc1ccc(NC(=O)Cn2c(=O)n(-c3ccccc3)c(=O)c3oc4ccccc4c32)cc1 0.864%
COc1ccc(C(=O)n2nc(C)c(Br)c2C)cc1OC 1.94%
N#Cc1c(C(F)(F)F)cc(-c2cccs2)nc1SCC(=O)Nc1cccc(Br)c1 5.95%
N#CCCN(C(=S)NC(=O)C1CCCCC1)c1ccccc1F -3.69%
Cc1ccc2c(COC(=O)c3ccccc3Br)cc(=O)oc2c1 -0.0577%
COc1ccc(NC(=O)NCc2ccccn2)c(OC)c1 -2.62%
O=C(c1ccccc1)c1ccc[nH]1 -4.34%
Cc1ccc([N+](=O)[O-])c2c1C(N1CC(C)OC(C)C1)C(C)(C)O2 (configuration not stated) 5.79%
COc1ccccc1NC(=O)Cn1c(=O)n(CCC(=O)NCC2CCCO2)c(=O)c2cc(OC)c(OC)cc21 (configuration not stated) 0.0258%
Clc1ccc(-c2csc(N/N=C/c3ccco3)n2)cc1 -19.8%
CCOC(=O)CC1COCCN1Cc1cn[nH]c1-c1cc(OC)c(OC)c(OC)c1 (configuration not stated) 5.39%
COc1cc(C(=O)Nc2ccc(Cl)c([N+](=O)[O-])c2)cc(OC)c1OC -8.44%
COc1cccc2c1C(=N)c1c(O)c3c(c(O)c1C2=O)CC(O)(C(C)=O)CC3OC1CC(N)C(O)C(C)O1 (configuration not stated) 10.9%
O=C(NCc1cccc(Cl)c1)c1ccncc1 -9.86%
Cc1cccc(C)c1NC(=O)C1(N2C(=O)CC2c2ccccc2)CCCCC1 (configuration not stated) 0.216%
CC1(C)CC2CC(C)(CN2C(=O)c2ccc([N+](=O)[O-])cc2)C1 (configuration not stated) 0.742%
CN(C)c1nc(N)nc(Cn2nnc(-c3ccc(C(F)(F)F)cc3)n2)n1 3.53%
CC(NC(=O)c1cn(C)c2ccc(S(=O)(=O)N3CCCC3)cc2c1=O)c1ccccc1 (configuration not stated) -1.61%
Cc1[nH]c(=O)[nH]c(=O)c1/C=N/NC(=O)[C@H](C)N 2.01%
CCOC(=O)N1CCC(NC(=O)CSCc2nc(-c3ccc(OCC)cc3)oc2C)CC1 -9.6%
CC(C)(O)CN(CCCNC(=S)Nc1ccccc1)C(=S)Nc1ccccc1 -0.187%
S=c1[nH]nc(CSCCOc2ccccc2)o1 -12.2%
Cn1c(CO)cnc1SCc1ccc(F)cc1 18.1%
COc1ccc(CNC(=O)c2cccnc2SC)cc1OC -8.6%
Cc1cc(C)c2c(N)c(C(=O)c3ccc(Cl)cc3)sc2n1 5.05%
CCC1Oc2ccccc2N(CC(=O)NC2CC2)C1=O (configuration not stated) -0.665%
Oc1c(Cl)cc(Oc2cc(Cl)c(O)c(CN3CCOCC3)c2)cc1CN1CCOCC1 -6.09%
COc1ccc(S(=O)(=O)NCCNC(=O)N2CCOCC2)cc1 3.17%
O=C(CCNC(=O)c1ccccc1Cl)NCCCSc1ccccc1 3.19%
Cn1c(CNC(=O)c2cccs2)n[nH]c1=S 5.98%
CCCCC1=NN(C(=O)c2ccco2)C(O)(C(F)(F)F)C1 (configuration not stated) -2.3%
CCC(=O)N1CCN(c2nc3ccc(Br)cc3s2)CC1 2.3%
